Source: PubChem BioAssay (EPA / NIEHS)
Inconclusive results are not listed. Active and inactive are the calls of the source. How the source made its calls: active means hit-call score of the fitted dose curve at least 0.9, where 1 is the maximum; inconclusive means response in the unintended direction; inactive means score below 0.9.

Experiment: ATG_M_06_TRANS: Attagene TRANS-FACTORIAL HepG2 Assay for M06 Transcription Factor (Internal Marker) (AID 2282983)
Settings: HepG2 Attagene TRANS M06 internal marker reporter
Experimental: ATG_TRANS is a cell-based, multiplexed-readout assay that uses HepG2, a human liver cell line, with measurements taken at 24 hours after chemical dosing in a 24-well plate.ATG_M_06_TRANS is one of 30 assay component(s) measured or calculated from the ATG_TRANS assay. It is designed to make measurements of mRNA induction, a form of inducible reporter, as detected with fluorescence intensity signals by Reverse transcription polymerase chain reaction (RT-PCR) and Capillary electrophoresis technology.Data from the assay component ATG_M_06_TRANS was analyzed into 1 assay endpoint. This assay endpoint, ATG_M_06_TRANS, was analyzed in the positive analysis fitting direction relative to DMSO as the negative control and baseline of activity. Using a type of inducible reporter, measures of mRNA for gain-of-signal activity can be used to understand the background control at the transcription factor-level as they relate to the gene . Furthermore, this assay endpoint can be referred to as a secondary readout, because this assay has produced multiple assay endpoints where this one serves a background control function. To generalize the intended target to other relatable targets, this assay endpoint is annotated to the background measurement intended target family, where the subfamily is internal marker.
Human liver HepG2 cells are transiently transfected with multiple reporter transcription units (MRTUs) in 6-well plates using FuGene 6 reagent (Roche; 3 ml FuGene/1 mg DNA). The MRTU constructs are regulated by a cis-regulating element (promoter). […] A major difference between the CIS and TRANS system is that in CIS activities of endogenous TFs are measured, whereas the TRANS assay evaluates changes in activities of exogenous, chimeric NR-Gal4 proteins. […] At the end of 24 hour incubation, total RNA was isolated using TriZol reagent (Invitrogen). The isolated RNA is then reverse-transcribed using oligo(dT) primer and Mo-MLV reverse transcriptase (Invitrogen) with DNAse I (Ambion) treatment for 30 min. The one-tenth of the produced cDNA was amplified by PCR using Taq DNA polymerase (Invitrogen) and two reporter sequence-specific primers. The PCR products were fluorescently labeled by primer extension with 6-arboxyfluorescein (6-FAM) 5'-labeled reporter sequence-specific primer (2 min at 95 C, 20 s at 68 C and 10 min at 72 C) and these products were digested with 5U of HpaI (New England Biolabs) for 2h at 37 C. The fragments were purified using Qiaquick PCR columns (Qiagen), analyzed on an ABI 3130xL genetic analyzer (Applied Biosystems) with peak positions identified by using a set of X-rhodamine (ROX)-labeled MapMarker1000 molecular weight standards (BioVentures). The raw capillary electrophoresis data was processed using Attagraph software (Attagene).

outcome, inactive:
Brc1cc(Br)c(Oc2c(Br)cc(Br)c(Br)c2Br)cc1Br
C[N+](C)(CCCNS(=O)(=O)CCC(F)(F)C(F)(F)C(F)(F)C(F)(F)C(F)(F)C(F)(F)F)CC(=O)[O-]
COC(=O)C(F)(F)C(F)(F)C(F)(F)C(F)(F)C(F)(F)F
CCCCCCCCCC=CCC1CC(=O)OC1=O (stereo not given)
CCCCC(CC)C(=O)O (stereo not given)
N=C(N)c1ccc(OCCCCCOc2ccc(C(=N)N)cc2)cc1
O=C1Cc2ccccc2N1c1c(Cl)cccc1Cl
Cc1[nH]nc2c1N=C(c1ccccc1Cl)c1cc([N+](=O)[O-])ccc1N2
NCc1cccc(CN)c1
C=CC(=O)OCC(CO)(COCC(COC(=O)C=C)(COC(=O)C=C)COC(=O)C=C)COC(=O)C=C
COc1cccc(O)c1
CCCCN(C)C
COC(=O)CC(C(C)=O)C(=O)OC (stereo not given)
CC(C)CCOCCC(C)C
O=C(O)c1cccc(C(=O)O)n1
CCOC(C)=O
NC(C(F)(F)F)C(F)(F)F
FC(F)(F)C(F)(F)C(F)(F)C(F)(F)I
Cc1ccccc1C(OCCN(C)C)c1ccccc1 (stereo not given)
COc1ccccc1NC(=O)c1cc2ccccc2cc1O
Clc1ccc2c(Cl)ccnc2c1
CCCCC=O
CCC(=O)C=Cc1ccc(OC)cc1
COCC1CCC(CO)CC1 (stereo not given)
CCCCc1ccc2ccccc2c1S(=O)(=O)O
COC(O)c1ccccc1 (stereo not given)
COc1cc(OC)nc(NC(=O)NS(=O)(=O)Nc2ccccc2C(=O)N(C)C)n1
CC(C)(C)C1CCCCC1O (stereo not given)
CCN(CC)CC
O=C1OC(=O)C(F)(F)C1(F)F
Cc1cc(=O)oc2cc(O)ccc12
CCOC=O
CCOC(=O)CN[C@@H](C(=O)N1CC[C@H]1C(=O)NCc1ccc(/C(N)=N/O)cc1)C1CCCCC1
C=CC(=C)CC/C=C(\C)CCC=C(C)C
O=S(=O)(O)c1ccc2cc(O)ccc2c1
O=C(O)C(F)(F)OC(F)(F)C(F)(F)OC(F)(F)C(F)(F)OC(F)(F)C(F)(F)C(F)(F)C(F)(F)F
Oc1cccc2c(O)cccc12
CCN(CCC#N)c1ccccc1
CN(C)CCOC(c1ccccc1)c1ccccc1
Oc1c(Cl)ccc(Cl)c1Cl
